Bioassay records (PubChem BioAssay)
Sampled rows, rich in hits. Any-hit rate of the full collection: about 22%.
Pf growth 96h – P. falciparum growth inhibition at 96 hour, primary screen for plastid delayed-death inhibitors; P. falciparum luciferase reporter growth, 96 h; Potency, µM (top dose mostly 28.7 µM), without a hit: top-dose activity change, negative = inhibition, most hits filed as inhibitors; 6.9% of 320,000 active; note: potency is the fitted concentration of half-maximal effect; % is set by controls: 0 for no effect and ±100 for the full control effect
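Delayed-death screen, second-generation endpoint: infected erythrocytes, 2% hematocrit, 0.05% parasitemia final; 96 hours at 37 C, 5% CO2; luciferase detection reagent; luminescence decrease equals reduced growth.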
LmPK inhibitor – LmPK (Leishmania mexicana) enzyme inhibition | Q27686 | purified LmPK, Kinase-Glo ATP luminescence, 1 h | Potency, µM (series often up to 57.5 µM), inactives show at the highest dose activity change, negative = inhibition, hits mostly inhibitors | 0.37% of 290,000 active | AID 1721; note: potency is the fitted concentration of half-maximal effect; % is set by controls: 0 for no effect and ±100 for the full control effect
Target sequence (Q27686 whole entry, looked up): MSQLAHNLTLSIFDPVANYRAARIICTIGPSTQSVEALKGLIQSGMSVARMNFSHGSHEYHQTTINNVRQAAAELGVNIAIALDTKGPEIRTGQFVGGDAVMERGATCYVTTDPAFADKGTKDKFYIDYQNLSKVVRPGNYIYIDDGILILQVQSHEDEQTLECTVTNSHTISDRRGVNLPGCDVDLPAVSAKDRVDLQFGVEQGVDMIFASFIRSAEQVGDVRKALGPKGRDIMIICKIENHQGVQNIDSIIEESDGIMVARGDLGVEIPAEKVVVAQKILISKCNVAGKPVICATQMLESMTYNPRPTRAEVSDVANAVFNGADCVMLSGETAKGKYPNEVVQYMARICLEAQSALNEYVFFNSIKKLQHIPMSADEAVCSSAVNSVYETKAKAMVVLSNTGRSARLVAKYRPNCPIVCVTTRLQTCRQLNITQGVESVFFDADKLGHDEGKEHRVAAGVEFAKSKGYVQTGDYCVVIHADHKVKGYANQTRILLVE
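Purified LmPK (0.1 nM) converted ADP (0.1 mM) to ATP with PEP (0.5 mM) in imidazole buffer pH 7.2 with KCl and MgCl2, 1 h at room temperature. ATP was read by Kinase-Glo luminescence; data normalized to uninhibited and no-enzyme controls.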
Pf growth 48h – P. falciparum growth inhibition at 48 hours (one generation). P. falciparum luciferase growth in erythrocytes, 48 h. Potency, µM (doses to about 28.7 µM), inactives show at the highest dose activity change, negative = inhibition, usual class: inhibitors. 5.9% of 310,000 active. AID 504832; note: potency is the fitted concentration of half-maximal effect; % is set by controls: 0 for no effect and ±100 for the full control effect
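Luminescence readout; reporter = integrated firefly luciferase in P. falciparum. RBC culture at 2% hematocrit, 0.1% parasitemia final, 37 C/5% CO2; decreased signal taken as growth inhibition.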
Shiga toxin inh – inhibitors of Shiga toxin in Vero cells. inhibition, % at 38.7 µM. Vero cells, Shiga toxin protein synthesis inhibition reporter. 9.2% of 290,000 active; in the data active = inhibition mostly above about 28%, no sharp cut-off; inactive = mostly below about 43%; note: 0% is about no effect
Cycloheximide cs – counter-screen hit for Shiga toxin inhibitors, cycloheximide; cell reporter, cycloheximide protein synthesis inhibition counterscreen; max response, %; 12% of 300,000 active; in the data active = max response mostly above about 13%, no sharp cut-off; inactive = mostly below about 14%; note: read at 38.3 µM for the half of the compounds with a filed dose; 0% is about no effect
* hit, by the source's call; i = inactive; ? = inconclusive; . = no result given; + = active, no number; ! = not active in a repeat; [ ] = dose if it differs, or a comment. Unless noted, calls come from the whole dose curve; as a rule, active = well fitted inhibition curve with a large enough effect; inconclusive = small, poorly fitted or top-dose-only effect, or another doubt; inactive = no such curve, though single readings can be large or run the other way.

SMILES	Pf growth 96h	LmPK inhibitor	Pf growth 48h	Shiga toxin inh	Cycloheximide cs
COc1cc(C(=O)Nc2cc(-c3cn4cccnc4n3)ccc2C)cc(OC)c1OC	?	-19%	18%	26	15
O=C(Nc1cccc(-c2nnc(-c3ccccc3)o2)c1)c1ccco1	?	6%	0%	11	6
CCCc1cc(=O)oc2cc(C)cc(OCC(=O)Nc3cccnc3)c12	0.093µM*	0%	0.15µM*	-10	-3
Oc1ccc2c3c1O[C@H]1c4[nH]c5ccccc5c4C[C@@]4(O)C(C2)N(CC2CC2)CC[C@]314	.	15%	.	-8	-2
CC(=O)N(C)c1ccc(NC(=O)/C=C/c2ccccc2Cl)cc1	?	1%	?	41*	80*
Cc1cc(=O)oc2c3c(cc(OCC(=O)NCc4cccnc4)c12)OC(C)(C)CC3	?	-1%	?	-9	1
CCOC(=O)Nc1ccc2c(c1)N(C(=O)CCN1CCOCC1)c1ccccc1S2	?	6%	15µM*!	1	-3
OCCNCc1ccc(OCc2ccc(Cl)cc2Cl)cc1	26%	-2%	?	35	25*
O=C(NC(=S)NNC(=O)c1ccco1)c1ccc(F)cc1	?	1%	?	+	24*
Cn1ccsc1=NC(=O)c1ccc(S(C)(=O)=O)cc1	28%	-21%	24%	37*	14
O=S(=O)(Nc1ccn(-c2ccccc2)n1)c1ccc(Br)cc1	.	-2%	37%	42	16*
Cc1cccc(C(=O)Nc2sc3c(c2C#N)CCCCC3)c1	13%	-5%	459%	85*	44*
O=[N+]([O-])c1ccccc1CNCCO	117%	.	35%	.	.
O=C(O)c1cc(F)c(S(=O)(=O)N2CCN(S(=O)(=O)c3ccc4c(c3)OCCO4)CC2)cc1F	.	.	.	-5	4
CC(NC(c1ccccc1)c1ccccc1)C(=O)N1CCCc2ccccc21 (stereo not given)	10µM*	5%	10µM*	9	-3
O=C(Nc1ccc(Oc2cccc(C(F)(F)F)c2)nc1)c1cccs1	?	-5%	1.7µM*	7	4
COc1ccc(N2CCN(C(=O)CCNS(=O)(=O)c3ccc4c(c3)CCC(=O)N4)CC2)cc1	180%	1%	-21%	5	-1
CC(O)CNc1nc(NCc2ccccc2)c2cnn(C)c2n1 (stereo not given)	3%	-3%	17%	-5	-9
NC(=O)C(C(=O)/C=C/c1ccc(Cl)cc1)=C1SCCS1	8.3µM*	1%	?	39	15*
CCC(C)Nc1ccc(NC(C)CC)cc1 (stereo not given)	1.2µM*	.	1µM*	.	.
COc1ccccc1/C=C1\SC(=S)N(CC(=O)NC2CCS(=O)(=O)C2)C1=O (stereo not given)	?	1%	-1%	-3	0
ClCc1csc(N/N=C/c2cccs2)n1	-1%	-15%	-8%	39*	17*
CC1CN(S(=O)(=O)c2cccc(C(=O)Nc3ccccc3N3CCOCC3)c2)CC(C)O1 (stereo not given)	?	.	13µM*	.	.
COc1cccc(CN(Cc2ccco2)S(=O)(=O)c2ccc(S(=O)(=O)NCc3ccccc3)cc2)c1OC	12%	5%	13µM*	11	13
CCOC(=O)C1=C(COC(=O)/C=C/c2ccc(OC)cc2OC)NC(=O)NC1C (stereo not given)	-8%	.	?	.	.
SMILES	Pf growth 96h	LmPK inhibitor	Pf growth 48h	Shiga toxin inh	Cycloheximide cs
Fc1ccc(C(c2nnnn2Cc2cccs2)N2CCN(c3ccccc3)CC2)cc1 (stereo not given)	-29%	-2%	?	-2	-3
COc1ccc(C(=O)/C=C/Nc2ccc(S(=O)(=O)Nc3onc(C)c3C)cc2)cc1	46%	1%	19%	77*	44*
CCOC(=O)[C@H]1[C@H]2COc3cc(OC)ccc3[C@@H]2N2C(=O)CN(CCc3c[nH]c4ccccc34)C(=O)[C@@]12C	?	.	7.4µM*	.	.
CC(Sc1nnc(CC(=O)Nc2ccccc2F)n1C)C(=O)Nc1nccs1 (stereo not given)	25%	2%	-2%	-2	-4
COc1ccccc1N(C(=O)Cn1nnc(-c2ccc(C)o2)n1)C(C(=O)NC1CCCC1)c1ccncc1 (stereo not given)	?	0%	?	-6	-2
CCC(C)(C)n1nnnc1C(C(C)C)N(CCN1CCOCC1)Cc1cc2cccc(C)c2[nH]c1=O (stereo not given)	13µM*	6%	.	-5	-6
COc1ccc(CS(=O)(=O)c2nc(C)cc(C)c2S(C)(=O)=O)cc1	39%	0%	i	31	6
CCCOC(=O)c1ccc(Oc2cn[nH]c2-c2ccc(OCC(=O)NN)cc2O)cc1	9.3µM*	9%	?	11	-2
COc1ccccc1C(=O)O/N=C(\N)c1ccccc1Cl	5%	-3%	192%	119*	55*
Cc1[nH]c(C)c(S(=O)(=O)Nc2cccc(Cl)c2C)c1C(=O)N1CCCC1	?	-5%	-7%	-5	-2
CN(C)C(=O)CSc1nnc(C23CC4CC(CC(C4)C2)C3)o1	.	-2%	93%	39	15*
CCCCON1C(=O)c2cccc3cccc(c23)C1=O	34%	-3%	50%	41*	15*
CCOC(=O)N/N=C\c1ccc([N+](=O)[O-])o1	8.3µM*	1%	?	-4	-3
Cc1ccc(N2C(=O)c3ccccc3C2=O)nc1	-19%	0%	3%[0.00184 µM]	-5	-4
CC(=O)Nc1ccc(Cl)c(C(N)=O)c1	?	3%	0%	-8	-4
CC1CCN(CCCNC(=O)C2CC(=O)N(CCc3ccccc3)C2)CC1 (stereo not given)	28%	-8%	28%	-3	10
COc1ccc(N2C(=O)CN(Cc3ccc(OC)c(OC)c3)C2=S)cc1	?	-2%[11.5 µM]	-9%	-9	-6
CC(=O)OC(/C(O)=C(\C#N)c1nc2ccccc2[nH]1)c1ccccc1 (stereo not given)	9.3µM*	3%	?	18	10
O=C(c1cccs1)N1CCC(c2nc3c(nnn3Cc3cccc(Cl)c3)c(=O)[nH]2)CC1	13%	4%	4.7µM*	-8	-1
O=C(Cc1cccc(NC(=O)C2CCCN(C(=O)C3CCCCC3)C2)c1)Nc1cccc(C(=O)N2CCCC2)c1 (stereo not given)	?	.	4.1µM*	.	.
c1ccc(CCCN2CCN(c3ccccc3)CC2)cc1	?	-1%	7%	-5	3
O=C(Nc1ncc(Cl)cc1Cl)c1c(F)cccc1Cl	15%	-3%	14%	66*	21
CCn1cc(CN2CCCC(C(=O)Nc3cccc(-c4cc5ccccc5[nH]4)c3)C2)c(C)n1 (stereo not given)	0%	1%	?	-7	0
CC(C)(C)OC(=O)N/N=C\c1ccc[nH]1	25%	-17%	135%	58*	41*
NC(=O)c1ccccc1NC(=O)Nc1ccc(F)c(Cl)c1	?	-12%	25%	56*	42*
Cc1oc(-c2ccccc2)cc1C(=O)Nc1cccc(C(=O)O)c1	?	1%	56%	-10	12
O=C(CNC(=O)c1ccc(F)cc1)N/N=C/c1cccnc1	10%	5%	74%	-6	0
C=CCn1c(=O)/c(=C2/Sc3ccccc3N2CC)s/c1=C1/C(=O)NN=C1C	89%	-12%	15µM*	-6	15
CCOC(=O)C1CCN(S(=O)(=O)c2ccc3c(c2)N(C(C)=O)CC(C)S3)CC1 (stereo not given)	-2%	-7%	?	-2	-2
